Test results as given in PubChem BioAssay AID1159580 (chemical genetic matrix, 2015).
Among all 5,500 compounds or so, about 2,000 (36%) were called active. Not shown: some 18% with an inconclusive outcome. Cut-off read from the data, not from the text of the source: active = normalized growth mostly below about 0.91 (no sharp cut-off); inconclusive = no clear call, values can overlap the other calls; inactive = mostly above about 0.92. Some of the results follow.

Assay: chemical genetic growth profiling, strain panel (AID 1159580);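 note: tested at 20 µM; growth read once vehicle control cultures reached saturation at 30 °C; 1 = growth at the plate median or of vehicle wells; lower values mean less growth of the strain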
Conditions: S. cerevisiae deletion strains, growth OD

Measured: normalized growth

CCCCCCCCCCCCCCCC(=O)OC[C@H](NC(=O)C(Cl)Cl)[C@H](O)c1ccc([N+](=O)[O-])cc1
inactive: locus YAL021C, strain ccr4, active compounds read low 0.986 | locus YAL026C, strain drs2, active compounds read low 0.995 | locus YAL030W, strain snc1, active compounds read low 1.04 | locus YBL061C, strain skt5, active compounds read low 1.02 | locus YBR009C, strain hhf1, active compounds read low 1.02 | locus YBR023C, strain chs3, active compounds read low 1.01 | locus YBR171W, strain sec66, active compounds read low 1.06 | locus YBR231C, strain swc5, active compounds read low 1.01 | locus YBR279W, strain paf1, active compounds read low 1.02 | locus YCL011C, strain gbp2, active compounds read low 1.03 | locus YCL016C, strain dcc1, active compounds read low 1 | locus YCL069W, strain vba3, active compounds read low 1.04 | locus YCR088W, strain abp1, active compounds read low 1.04 | locus YDL005C, strain med2, active compounds read low 1.05 | locus YDL040C, strain nat1, active compounds read low 1.01 | locus YDR001C, strain nth1, active compounds read low 1.03 | locus YDR069C, strain doa4, active compounds read low 0.973 | locus YDR137W, strain rgp1, active compounds read low 1.01 | locus YDR159W, strain sac3, active compounds read low 1.03 | locus YDR195W, strain ref2 1.05 | locus YDR297W, strain sur2, active compounds read low 1.03 | locus YDR334W, strain swr1, active compounds read low 1.03 | locus YDR335W, strain msn5, active compounds read low 1.02 | locus YDR392W, strain spt3, active compounds read low 1.03 | locus YEL003W, strain gim4, active compounds read low 1.04 | locus YEL037C, strain rad23, active compounds read low 1.03 | locus YEL061C, strain CIN8 (second series), active compounds read low 1.04 | locus YER015W, strain faa2, active compounds read low 1 | locus YER016W, strain bim1, active compounds read low 1.02 | locus YER111C, strain swi4, active compounds read low 1.02 | locus YER155C, strain BEM2 (second series), active compounds read low 1.03 | locus YFR010W, strain ubp6, active compounds read low 1.01 | locus YGL167C, strain pmr1, active compounds read low 1.03 | locus YGL173C, strain kem1, active compounds read low 1.05 | locus YGL227W, strain vid30, active compounds read low 1.04 | locus YGL240W, strain doc1, active compounds read low 1.07 | locus YGL253W, strain hxk2, active compounds read low 1.01 | locus YHR013C, strain ard1, active compounds read low 1.07 | locus YHR027C, strain rpn1, active compounds read low 0.992 | locus YHR030C, strain SLT2, active compounds read low 0.97 | locus YHR079C, strain IRE1, active compounds read low 0.985 | locus YHR142W, strain chs7, active compounds read low 1.05 | locus YJL092W, strain hpr5, active compounds read low 1.04 | locus YJL095W, strain BCK1 (second series), active compounds read low 1.05 | locus YJL095W, strain BCK1, active compounds read low 0.998 | locus YJL115W, strain asf1, active compounds read low 1.05 | locus YJL129C, strain trk1, active compounds read low 1.09 | locus YJL154C, strain vps35, active compounds read low 1.03 | locus YJL164C, strain tpk1, active compounds read low 1.04 | locus YJL166W, strain qcr8, active compounds read low 1.03 | locus YJL187C, strain SWE1, active compounds read low 1.05 | locus YJR066W, strain TOR1, active compounds read low 0.984 | locus YKL160W, strain elf1, active compounds read low 1.02 | locus YKR026C, strain gcn3, active compounds read low 1.03 | locus YKR091W, strain srl3, active compounds read low 1.02 | locus YLL001W, strain dnm1, active compounds read low 1.02 | locus YLL026W, active compounds read low 1 | locus YLL041C, strain sdh2, active compounds read low 1.02 | locus YLR027C, strain aat2, active compounds read low 1.02 | locus YLR113W, strain HOG1, active compounds read low 0.975 | locus YLR221C, strain rsa3, active compounds read low 1.02 | locus YLR258W, strain gsy2, active compounds read low 1.03 | locus YLR262C, strain YPT6 (second series), active compounds read low 1.03 | locus YLR320W, strain mms22, active compounds read low 1.01 | locus YLR342W, strain FKS1, active compounds read low 1.01 | locus YLR357W, strain rsc2, active compounds read low 1.03 | locus YLR370C, strain arc18, active compounds read low 1.04 | locus YLR384C, strain iki3, active compounds read low 1.02 | locus YML120C, strain ndi1, active compounds read low 1.01 | locus YMR125W, strain sto1, active compounds read low 1.06 | locus YMR205C, strain PFK2, active compounds read low 1.04 | locus YMR231W, strain pep5, active compounds read low 1.03 | locus YNL071W, strain lat1, active compounds read low 0.986 | locus YNL183C, strain NPR1, active compounds read low 0.927 | locus YNL209W, strain ssb2, active compounds read low 0.995 | locus YNL248C, strain rpa49, active compounds read low 1.04 | locus YNL322C, strain KRE1 (second series), active compounds read low 1.05 | locus YNR049C, strain mso1, active compounds read low 1.04 | locus YOR001W, strain rrp6, active compounds read low 1.03 | locus YOR070C, strain gyp1, active compounds read low 1.03 | locus YOR080W, strain dia2, active compounds read low 1.03 | locus YOR083W, strain WHI5, active compounds read low 1 | locus YOR106W, strain vam3, active compounds read low 1.02 | locus YOR231W, strain MKK1, active compounds read low 0.997 | locus YOR265W, strain rbl2, active compounds read low 1.02 | locus YOR270C, strain vph1, active compounds read low 1 | locus YOR290C, strain snf2, active compounds read low 0.999 | locus YPL051W, strain arl3, active compounds read low 0.999 | locus YPL078C, strain atp4, active compounds read low 1.04 | locus YPL106C, strain sse1, active compounds read low 1.08 | locus YPL240C, strain hsp82, active compounds read low 1.05 | locus YPL256C, strain CLN2, active compounds read low 1.01
active: locus YMR058W, strain fet3, active compounds read low 0.88 | locus YMR129W, active compounds read low 1.09 [resistant]
